# ± gives the standard deviation.
# Tested on: MILI (PIWIL2) piRISC loaded with L1MC piRNA (26 nt)
# Assay: pre-steady-state target cleavage rate (min^-1); guide: L1MC piRNA 5'p-UAACUAAAUACUAUGCAAGCUGUAGG; MIWI and MILI are mouse PIWI proteins and EfPiwi is from a freshwater sponge; tags in brackets are library labels; higher = faster piRNA-guided slicing of the target
# Settings: auxiliary factor: 500 nM mouse GTSF1
# In short: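 The pre-steady-state cleavage rate came from a burst-and-steady-state fit to pooled data from three Cleave-'n-Seq trials, in which uncleaved targets were sequenced and normalised to depth and to weakly complementary targets. Each reaction held 0.1 nM transcribed, DNA-blocked target RNA library and 1 nM active affinity-purified piRISC carrying one synthetic guide, with or without 500 nM GTSF1 partner protein, in HEPES–potassium acetate buffer at 33 °C for 0–8 or 0–960 min. k3 was capped at 0.0001 min^-1.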
row,Sequence,pre-steady-state target cleavage rate
1,UCCUGGAUGUCGUUGCAUAGUAUUUUGUUA,0.194 ± 0.044
2,UCCUGGAUGUCGAAGCAUAUUAUUUAGUUA,0.00703 ± 0.0037
3,UCCUGGAUGUGCUUCGAUAGUAUUUAGUAA,0.0404 ± 0.011
4,UCCUGGAUGUCCUUGCAUAGUAAUUUGUUA,0.0222 ± 0.0085
5,UCCUGGAACACCUUGCAUAGUAUUUAGAAA,0.146 ± 0.031
6,UCCUGGAUGUCCUUGACAUAGUAUUUAGUUA,0.0214 ± 0.0096
7,UCCUGGUACAGCUUGCAAAGAAUUUAGUUA,0.00951 ± 0.0059
8,UCCUGGAUGAGCUUGGAUAGUAUUUAGAUA,0.0187 ± 0.0061
9,UCCUGGAACAGCUUGCAUAGUAUUUAGUCUA,0.055 ± 0.015
10,UCCUGGAACACGUUGCAUAGUAUUUUCAAA,0.0973 ± 0.026
11,UCCUCCUACAGCUUGCAUUCUAUUUAGUUA,0.0458 ± 0.0096
12,UCCUGGAUGUGCUUGCAUAGUAAAUAGUAA,0.0121 ± 0.0056
13,UCCUGGAUCAGCUUGCAUAGUAUAAUCAAA,0.0782 ± 0.019
14,UCCUGGAUGUCCAUGCAAAGUAUUUAGUUA,0.0101 ± 0.0043
15,UCCUGGAACAGCUUGGUUAGUAUUUAGAAA,0.16 ± 0.04
16,UCCUGGUACAGCUUGCUAAGUAUUUACAAA,0.0119 ± 0.0056
17,UCCUCCUACAGCUUGCAUAGAAUAUAGUUA,0.0822 ± 0.019
18,UCCUGGAACAGCAAGCAUAGUAUUUUCAAA,0.0642 ± 0.018
19,UCCUCCUUCAGCUUGCAUAGUAUUUAGAAA,0.119 ± 0.021
20,UCCUGGAUGUCGAACGAUAGUAUUUAGUAUA,< 0.0001
21,UCCUGCUACAGCUUGCAUAGAUUUUAGUAA,0.0161 ± 0.0046
22,UCCUGGAACAGCUUGCAUAGUAUUAACUUA,0.0356 ± 0.0096
23,UCCUGGAUCAGCUUGCAUGUAUUUAGUUA,0.041 ± 0.0073
24,UCCUGGAACAGCUUGCAUAGAAAUUAGUUA,0.0351 ± 0.0085
25,UCCUGGAUGUGCUUGCAUUGUAUUUAGUAA,0.0856 ± 0.015
26,UCCUGGAUGUGCUUGCAUAUAUUUAGUUA,0.00444 ± 0.0037
27,UCCUCCUACAGCUUGCAUUCUAUUUACAAA,0.0257 ± 0.0099
28,UCCUGGAACAGCUUCGAUAGUAUUUAGAAA,0.0923 ± 0.021
29,UCCUGGAUGAGCUUGCAUAGUAUUUUGAUA,0.0343 ± 0.014
30,UCCUGGAUGUCGAUGCAUAGUAUUUACUUA,0.0276 ± 0.01

# Same assay, conditions: auxiliary factor: none (no GTSF1)
row,Sequence,pre-steady-state target cleavage rate
1,UCCUGGAUGUCGAACGUAUGUACUUUAGUUA,< 0.0001
2,UCCUGGAUGUCCAACCAUAGUAUUUAGUAA,< 0.0001
3,UCCUGGAUGUGCUUGCAUAGAUAUUUAGUUA,0.00495 ± 0.0023
4,UCCUGGAUGUCGAACGUAUGUAUUUAGUAA,< 0.0001
5,UCCUGGAUGUCGAACGAUAGUUUUAAGUUA,< 0.0001
6,UCCUGGAUGUCGAACCAUAGUAAUUUGUUA,< 0.0001
7,UCCUGGAUGUCGAACCAUAGUAUUGAGUUA,< 0.0001
8,UCCUGGAUGUCGAACGUAAGUAUUUAGUAUA,< 0.0001
9,UCCUGGAUGUGCUUCCAUAGUAUUUAGAUA,< 0.0001
10,UCCUGGAUGUCGAACGUAAGUUUUAGUUA,< 0.0001

# From the supplement of paper PMC10338343
